According to PubChem BioAssay (Tox21):
Records with an inconclusive call do not appear. The source made the active and inactive calls. Unless noted, calls follow the shape of the dose curve; as a rule, active = well fitted curve in the direction sought with a large enough effect in the repeat runs; inconclusive = weak or mixed curves; inactive = no such curve, though single readings can be large; an effect the other way counts as inactive or inconclusive.

How the values were obtained:
[1] = A CellTox Green Cytotoxicity Assay to monitor cytotoxicity in HepG2 cells - 8 hour (AID 1224890); also: nearly all actives have a fitted effect of over 45% in size
Procedure, shortened: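 HepG2 cells were seeded together with the CellTox Green dye at 600 cells/well, left 5 h at 37 C/5% CO2, then given compounds in DMSO. Fluorescence from dye bound to dead-cell DNA was read repeatedly over 40 h of treatment at 37 C.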

[2] = qHTS assay to identify small molecule antagonists of the estrogen receptor alpha (ER-alpha) signaling pathway using the BG1 cell line in the presence of 0.1 nM 17-beta-estradiol - cell viability counter screen (AID 1259241); also: nearly all actives have a fitted effect of over 40% in size
Procedure, shortened: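 Cells were plated and left 24 hr, compounds in DMSO were pinned in, 17beta-estradiol was added to 0.1 nM final, and after 22 hr CellTiter-Fluor reagent was added for 30 min before fluorescence was read.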

[3] = qHTS assay to identify small molecule antagonists of the androgen receptor (AR) signaling pathway using the MDA cell line in the presence of 0.5 nM R1881 - cell viability counter screen (AID 1259242); also: nearly all actives have a fitted effect of over 45% in size
Procedure, shortened: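 MDA-kb2 cells (human breast carcinoma, stably carrying MMTV-luciferase reporter) were exposed to compounds with 0.5 nM R1881 (final) for 16 hr at 37C, 0% CO2; viability then read as live-cell protease fluorescence (CellTiter-Fluor, 30 min) in the same wells.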

[4] = molecular target: Estrogen receptor (Homo sapiens) (UniProt P03372); test: qHTS assay to identify small molecule antagonists of the estrogen receptor alpha (ER-alpha) signaling pathway using the BG1 cell line in the presence of 0.1 nM 17-beta-estradiol (AID 1259244); also: nearly all actives have a fitted effect of over 50% in size
Chain of Estrogen receptor (Homo sapiens) (P03372 whole entry, looked up): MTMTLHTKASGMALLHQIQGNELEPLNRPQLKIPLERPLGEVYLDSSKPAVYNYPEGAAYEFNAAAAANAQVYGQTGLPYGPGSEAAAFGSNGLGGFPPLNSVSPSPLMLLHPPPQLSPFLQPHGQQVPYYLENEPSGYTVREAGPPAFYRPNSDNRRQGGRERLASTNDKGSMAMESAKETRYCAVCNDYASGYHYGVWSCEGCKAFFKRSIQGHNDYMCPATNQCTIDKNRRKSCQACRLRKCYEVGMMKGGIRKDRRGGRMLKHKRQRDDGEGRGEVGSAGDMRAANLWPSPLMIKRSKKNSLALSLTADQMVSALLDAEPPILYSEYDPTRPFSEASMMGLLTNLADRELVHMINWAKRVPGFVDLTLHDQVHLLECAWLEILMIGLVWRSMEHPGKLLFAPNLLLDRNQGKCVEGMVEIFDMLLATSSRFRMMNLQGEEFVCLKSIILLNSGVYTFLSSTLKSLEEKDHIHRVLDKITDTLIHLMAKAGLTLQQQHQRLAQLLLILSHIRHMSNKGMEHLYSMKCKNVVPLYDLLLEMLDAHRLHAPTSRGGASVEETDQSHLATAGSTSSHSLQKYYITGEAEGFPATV
Procedure, shortened: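 VM7Luc4E2 cells (endogenous full-length ER-alpha, stable 4xERE-luciferase) were grown 5 days in phenol red-free medium with charcoal-stripped FBS, then exposed 22 h at 37C to compounds plus 0.1 nM (final) 17beta-estradiol; ONE-Glo luminescence read-out.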

[5] = qHTS assay to identify small molecule HDAC inhibitors (AID 1259364); also: top concentration of the series differs between compounds; nearly all actives have a fitted effect of over 45% in size
Procedure, shortened: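 Wild-type HCT-116 cells were plated overnight, exposed to compounds for 2 h at 37 °C, then given HDAC-Glo class I/II luminogenic reagent for 30 min at room temperature before luminescence was read.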

[6] = qHTS assay to identify small molecule HDAC inhibitors - cell viability counter screen (AID 1259365); also: series mostly up to about 92 µM; nearly all actives have a fitted effect of over 50% in size
Procedure, shortened: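 Counter screen in wild-type HCT-116 cells: compounds dissolved in DMSO are pin-transferred onto overnight-plated cells and left 2hr at 37C. ATP-based CellTiter-Glo luminescence then measures viable cells.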

[7] = qHTS assay to identify small molecule agonists of the sonic hedgehog signaling (Shh) pathway - cell viability counter screen (AID 1259366); also: nearly all actives have a fitted effect of over 50% in size
Procedure, shortened: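 Cells are plated at 2,000 per well and left 4hr at 37C, 5% CO2 before compound addition. After 23hr of treatment, CellTiter-Fluor reagent is added for 1hr at 37C and fluorescence is measured.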

[8] = qHTS assay to identify small molecule antagonists of the sonic hedgehog signaling (Shh) pathway - cell viability counter screen (AID 1259367); also: nearly all actives have a fitted effect of over 55% in size
Procedure, shortened: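 NIH/3T3-derived Gli1-Luc reporter cells, 2,000/well, plated 4 hr before compound addition, then stimulated with conditioned medium for 24 hr at 37C. Viability measured in the same wells by CellTiter-Fluor fluorescence, reagent added at 23 hr for 1 hr.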

[9] = qHTS assay to identify small molecule agonists of the sonic hedgehog signaling (Shh) pathway (AID 1259368; calls by dose curve; also: series mostly up to about 92 µM; nearly all actives have a fitted effect of over 15% in size)
Procedure, shortened: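 NIH/3T3-derived 3T3Gli1-Luc cells carrying a stably integrated Gli1 response element–firefly luciferase reporter were plated, left 4 hr at 37 C, then given compounds in DMSO for 24 hr. Luminescence was read 30 min after adding luciferase reagent.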

[10] = qHTS assay to identify small molecule antagonists of the sonic hedgehog signaling (Shh) pathway (AID 1259369; calls by dose curve; also: nearly all actives have a fitted effect of over 45% in size)
Procedure, shortened: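 NIH/3T3-derived 3T3Gli1-Luc cells with stably integrated Gli1-Luc reporter were preincubated 4hr at 37 C, then given compounds in DMSO plus Shh conditioned medium and incubated 24hr. Firefly luciferase luminescence read after 30min reagent at room temperature.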

[11] = qHTS assay to identify small molecule agonists of the androgen receptor (AR) signaling pathway in the presence of an antagonist - cell viability counter screen (AID 1259379); also: series mostly up to about 92 µM; nearly all actives have a fitted effect of over 25% in size
Procedure, shortened: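 MDA-kb2 human breast carcinoma cells (stable MMTV-luciferase, AR/GR responsive) were seeded 3,000 cells/well, pre-incubated 5 hr at 37C without CO2, then given 3.0uM nilutamide and compounds at 15 concentrations for 16 hr. Viability was read by CellTiter-Fluor fluorescence.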

[12] = molecular target: Androgen receptor (Homo sapiens) (UniProt P10275); test: qHTS assay to identify small molecule agonists of the androgen receptor (AR) signaling pathway in the presence of an antagonist (AID 1259381; calls by dose curve; also: nearly all actives have a fitted effect of over 15% in size)
Chain of Androgen receptor (Homo sapiens) (P10275 whole entry, looked up): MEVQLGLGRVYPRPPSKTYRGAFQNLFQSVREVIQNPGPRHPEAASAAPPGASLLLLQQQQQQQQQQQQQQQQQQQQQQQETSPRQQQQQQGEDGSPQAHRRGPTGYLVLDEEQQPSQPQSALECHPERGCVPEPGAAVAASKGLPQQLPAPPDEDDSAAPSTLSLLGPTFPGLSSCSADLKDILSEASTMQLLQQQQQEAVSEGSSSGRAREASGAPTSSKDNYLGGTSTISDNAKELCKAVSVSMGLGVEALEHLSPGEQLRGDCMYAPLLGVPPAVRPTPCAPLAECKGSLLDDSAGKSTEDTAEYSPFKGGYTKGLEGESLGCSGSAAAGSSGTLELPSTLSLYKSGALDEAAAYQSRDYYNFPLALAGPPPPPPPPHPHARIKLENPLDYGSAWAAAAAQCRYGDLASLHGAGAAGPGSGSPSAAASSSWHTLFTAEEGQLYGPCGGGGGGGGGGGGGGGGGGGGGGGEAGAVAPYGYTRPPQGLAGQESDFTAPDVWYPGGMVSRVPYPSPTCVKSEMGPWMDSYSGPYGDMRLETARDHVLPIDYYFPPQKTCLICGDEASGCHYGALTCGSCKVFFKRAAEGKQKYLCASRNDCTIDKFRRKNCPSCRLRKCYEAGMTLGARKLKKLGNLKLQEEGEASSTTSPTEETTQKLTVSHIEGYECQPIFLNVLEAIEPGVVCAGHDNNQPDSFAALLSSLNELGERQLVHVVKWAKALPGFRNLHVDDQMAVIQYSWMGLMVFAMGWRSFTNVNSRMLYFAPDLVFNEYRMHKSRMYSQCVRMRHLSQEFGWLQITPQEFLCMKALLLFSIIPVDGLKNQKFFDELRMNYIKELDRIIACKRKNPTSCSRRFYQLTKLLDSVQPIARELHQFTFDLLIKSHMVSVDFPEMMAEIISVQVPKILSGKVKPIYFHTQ
Procedure, shortened: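 MDA-kb2 human breast carcinoma cells carrying an MMTV-luciferase reporter (AR- and GR-responsive) were treated with compounds at 15 concentrations plus 3.0uM final nilutamide for 16hr at 37C without CO2; luminescence was read after ONE-Glo addition.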

[13] = qHTS assay to identify small molecule antagonists of the estrogen receptor beta (ER-beta) signaling pathway - cell viability counter screen (AID 1259382); also: series mostly up to about 92 µM; nearly all actives have a fitted effect of over 55% in size
Procedure, shortened: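 ER-beta-UAS-bla HEK293T cells (2,000/well, 2% charcoal-stripped FBS) were pre-incubated 6 hr at 37C, then given compound plus 1nM final 17-beta-estradiol for 16 hr. Viability was read in the same wells by CellTiter-Glo luminescence after 30 min at room temperature.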

[14] = molecular target: Estrogen receptor (Homo sapiens) (UniProt P03372); test: qHTS assay to identify small molecule agonists of the estrogen receptor alpha (ER-alpha) signaling pathway in the presence of an antagonist (AID 1259383; calls by dose curve; also: top concentration of the series differs between compounds; nearly all actives have a fitted effect of over 15% in size)
Procedure, shortened: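 VM7Luc4E2 cells (endogenous full-length ER-alpha, 4×ERE-luciferase) were precultured 5 days in phenol red-free medium with 10% charcoal-stripped FBS, given 10.0nM ICI-182,780 (final), then treated with compounds at 15 concentrations for 22hr at 37C; luminescence read with ONE-Glo.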

[15] = qHTS assay to identify small molecule agonists or antagonists of the thyroid stimulating hormone receptor (TSHR) signaling pathway - wild type cell line counter screen (AID 1259384; calls by dose curve)
Procedure, shortened: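 Wild-type Hek293 cells, 800/well, 18 h at 37C, then compound with Ro20-1724 for 30 min RT. cAMP by HTRF (cAMP-d2/anti-cAMP cryptate), 1 h RT, fluorescence read. 15 concentrations, triplicates.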

[16] = molecular target: Estrogen receptor beta (Homo sapiens) (UniProt Q92731); test: qHTS assay to identify small molecule agonists of the estrogen receptor beta (ER-beta) signaling pathway (AID 1259377; active = well fitted activation curve with a large enough effect in the signal ratio in the repeat runs, not every such curve was filed as active; the % refers to the signal ratio)
Chain of Estrogen receptor beta (Homo sapiens) (Q92731 whole entry, looked up, the tested form may be a part): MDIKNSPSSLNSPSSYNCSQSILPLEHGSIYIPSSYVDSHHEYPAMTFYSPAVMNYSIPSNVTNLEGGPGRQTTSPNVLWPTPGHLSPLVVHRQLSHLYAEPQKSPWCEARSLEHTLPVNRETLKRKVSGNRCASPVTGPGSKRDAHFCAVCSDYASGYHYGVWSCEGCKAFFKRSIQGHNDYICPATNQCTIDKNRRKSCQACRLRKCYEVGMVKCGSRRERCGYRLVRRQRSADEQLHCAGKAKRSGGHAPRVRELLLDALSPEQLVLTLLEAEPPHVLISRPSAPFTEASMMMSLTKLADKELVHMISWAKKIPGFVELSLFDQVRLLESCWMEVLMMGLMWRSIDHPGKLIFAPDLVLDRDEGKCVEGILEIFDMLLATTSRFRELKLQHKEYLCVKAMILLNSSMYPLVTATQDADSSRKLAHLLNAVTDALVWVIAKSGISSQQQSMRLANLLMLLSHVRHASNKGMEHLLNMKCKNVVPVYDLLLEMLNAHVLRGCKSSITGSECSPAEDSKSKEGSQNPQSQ
Procedure, shortened: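 Agonist mode cell assay in GripTite HEK293T cells expressing an ER-beta fusion that drives beta-lactamase from an Upstream Activator Sequence; 16 hr compound exposure at 37C, then 2 h LiveBLAzer B/G FRET substrate at room temperature, fluorescence read-out.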

[17] = molecular target: Estrogen receptor beta (Homo sapiens) (UniProt Q92731); test: qHTS assay to identify small molecule antagonists of the estrogen receptor beta (ER-beta) signaling pathway (AID 1259378; active = well fitted inhibition curve with a large enough effect in the signal ratio in the repeat runs, not every such curve was filed as active; the % refers to the signal ratio)
Procedure, shortened: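 ER-beta-UAS-bla HEK293T cells in 2% charcoal-stripped FBS medium treated with compound plus 1nM final 17-beta-estradiol for 16 hr at 37C. Beta-lactamase reporter read by FRET substrate fluorescence after 2 hours at room temperature.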

[18] = qHTS assay to identify small molecule agonists of the estrogen receptor beta (ER-beta) signaling pathway - cell viability counter screen (AID 1259380); also: nearly all actives have a fitted effect of over 30% in size
Procedure, shortened: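 ER-beta-UAS-bla HEK293T cells in medium with 2% charcoal-stripped FBS were preincubated 6 hr at 37C, dosed with compound in DMSO for 16 hr, then after the bla read, CellTiter-Glo was added for 30 min at room temperature; luminescence recorded.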

Measured: Potency

O=C(OCCN1CCOCC1)c1cccnc1Nc1cccc(C(F)(F)F)c1
not listed: [16] | [17] | [18]
inactive: all other assays above

CC1(C)CC(=O)CC(C)(C)N1
not listed: [12]
inactive: all other assays above

O=C1OC(=O)C2CC=CCC12 (stereo unspecified)
not listed: [12]
inactive: all other assays above

COc1ccnc2c1CCCCC2S(=O)c1nc2ccccc2[nH]1 (stereo unspecified)
not listed: [12] | [16] | [18]
inactive: all other assays above

S=c1[nH][nH]c(=S)s1
not listed: [12]
inactive: all other assays above

C/C(=C\C(C)CC(C)CC(C)C)C1CC(=O)OC1=O (stereo unspecified)
not listed: [12] | [17] | [18]
inactive: all other assays above
